# Test results taken from PubChem BioAssay AID1259421 (Broad Institute, 2018).
# Where “and” joins values, the source holds several entries; their conditions need not be identical. Identical values can stand only once. Among all 6,400 compounds or so, about 610 (9.5%) were called active. Cut-off read from the data, not from the text of the source: active = activity change below about -70%; inconclusive = no clear call, values can overlap the other calls; inactive = above that. The full list was thinned out, with actives kept by preference. Some compounds were tested as several samples or in several runs, with calls that do not always agree.
# Test: T. gondii ME49Luc in HeLa cells, luciferase assay, 72 h, no IFN-y (AID 1259421)
# Conditions: stronger effect = lower value, concentration not given here
row,SMILES,"activity change, negative = inhibition"
1,CC(=O)NCCC(=O)N[C@@H](Cc1cnc[nH]1)C(=O)O,3.95% (inactive)
2,C[C@@H]1O[C@@H](OC[C@H]2OC(Oc3c(-c4ccc(O)c(O)c4)oc4cc(O)cc(O)c4c3=O)[C@H](O)[C@@H](O)[C@@H]2O)[C@H](O)[C@H](O)[C@H]1O (stereo partly drawn),0.376% (inactive)
3,NCCc1ccn[nH]1,7.65% (inactive)
4,CN1CCN(c2nc(C3=C(c4c[nH]c5ccccc45)C(=O)NC3=O)c3ccccc3n2)CC1,-9.55% (inactive)
5,CN1CCCC(CN2c3ccccc3Sc3ccccc32)C1 (stereo not drawn),11.8% (inactive) and 21.2% (inactive)
6,Cc1cc(OCCCS(C)(=O)=O)cc(C)c1-c1cccc(COc2ccc3c(c2)OC[C@H]3CC(=O)O)c1,15.8% (inactive)
7,CC(C)(C)C(=O)OCOC(=O)[C@@H]1N2C(=O)[C@@H](N=CN3CCCCCC3)[C@H]2SC1(C)C,2.97% (inactive)
8,Cc1ccc([N+](=O)[O-])cc1S(=O)(=O)N(C)C,16.2% (inactive) and 6.9% (inactive)
9,COc1ccc(-c2cc(=O)c3c(OC)c(OC)c(OC)c(OC)c3o2)cc1OC,14.2% (inactive)
10,CC(C)C[C@H](NC(=O)CNC(=O)c1cc(Cl)ccc1Cl)B(O)O,-77.9% (active)
11,CC(=O)O[C@@]12CO[C@@H]1C[C@H](O)[C@@]1(C)C(=O)[C@H](O)C3=C(C)[C@@H](OC(=O)[C@H](O)[C@@H](NC(=O)OC(C)(C)C)c4ccccc4)C[C@@](O)([C@@H](OC(=O)c4ccccc4)C12)C3(C)C (stereo partly drawn),-80.2% (active)
12,COc1ccc(CCCOC(Cn2ccnc2)c2ccc(OC)cc2)cc1 (stereo not drawn),-72.3% (active)
13,CC1(COc2ccc(CC3SC(=O)NC3=O)cc2)CCCCC1 (stereo not drawn),54.6% (inactive) and 38.2% (inactive)
14,CC(C)(C(=O)O)c1ccc(C(O)CCCN2CCC(C(O)(c3ccccc3)c3ccccc3)CC2)cc1 (stereo not drawn),4.73% (inactive) and 3.69% (inactive)
15,CC(C)[C@@H](N)C(=O)O,5.34% (inactive)
16,O=C1NC(=O)/C(=C\c2ccc(-c3ccc(F)cc3)o2)S1,32.3% (inactive)
17,CN1CCN(C(=O)c2nc3ccc(Cl)cc3[nH]2)CC1,1.51% (inactive) and 15.6% (inactive)
18,CC(=O)C1(O)Cc2c(O)c3c(c(O)c2C(OC2CC(N)C(O)C(C)O2)C1)C(=O)c1c(O)cccc1C3=O (stereo not drawn),-82.5% (active)
19,Cc1c(OCC(F)(F)F)ccnc1C[S@@](=O)c1nc2ccccc2[nH]1,83.6% (inactive)
20,O=C(O)c1ccc(-c2ccc3cc(O)c(C45CC6CC(CC(C6)C4)C5)cc3c2)cc1,-2.82% (inactive)
21,Cc1cc2c(OCC(CNC(C)(C)C)OC(=O)c3ccccc3)cccc2[nH]1 (stereo not drawn),18.3% (inactive)
22,c1ccc(CNc2ncnc3nc[nH]c23)cc1,9.71% (inactive) and 7.45% (inactive)
23,CN(C)N=Nc1ccc(C(=O)O)cc1,17.4% (inactive)
24,CC(C)(C)OC(=O)N[C@H]1CCCCC/C=C\[C@@H]2C[C@@]2(C(=O)NS(=O)(=O)C2CC2)NC(=O)[C@@H]2C[C@@H](OC(=O)N3Cc4cccc(F)c4C3)CN2C1=O,19.7% (inactive)

row,SMILES,"activity change, negative = inhibition"
1,Cc1ccc(F)c(NC(=O)Nc2ccc(-c3cccc4[nH]nc(N)c34)cc2)c1,-78.3% (active)
2,CC(C)COC(=O)c1ccc(N)cc1,47.4% (inactive)
3,CCCCCCCCc1ccc(-c2ccc(C(=O)O)cc2)cc1,18% (inactive)
4,c1cc(-c2cnn3cc(-c4ccc(N5CCNCC5)cc4)cnc23)c2cccnc2c1,-84.7% (active)
5,COc1cc(N2CCC(N(C)C)CC2)ccc1Nc1ncc(Cl)c(Nc2ccccc2P(C)(C)=O)n1,-60.2% (inactive)
6,CN1C2CCC1CC(OC(=O)c1c[nH]c3ccccc13)C2 (stereo not drawn),2.23% (inactive)
7,COc1c(C)c2c(c(O)c1C/C=C(\C)CCC(=O)O)C(=O)OC2,-74.4% (active) and -89.1% (active)
8,Cn1cc(C[C@@H](N)C(=O)O)c2ccccc21,16% (inactive)
9,O=C(c1ccc(OCCCc2cnc[nH]2)cc1)C1CC1,31.1% (inactive)
10,COc1ccc([C@@H]2CC(=O)c3c(O)cc(O[C@@H]4O[C@H](CO[C@H]5O[C@@H](C)[C@H](O)[C@@H](O)[C@H]5O)[C@@H](O)[C@H](O)[C@H]4O)cc3O2)cc1O,5.14% (inactive)
11,CO/N=C(\C(=O)N[C@@H]1C(=O)N2C(C(=O)O)=C(C[n+]3ccn4ncccc43)CS[C@H]12)c1nsc(N)n1,12% (inactive)
12,CC1(C)CC(=O)c2c(C(F)(F)F)nn(-c3ccc(C(N)=O)c(NC4CCC(O)CC4)c3)c2C1 (stereo not drawn),-81.9% (active)
13,NC(=O)Nc1cc(-c2cccc(F)c2)sc1C(=O)N[C@H]1CCCNC1,-74.8% (active) and -87.7% (active)
14,CC[C@@H](Nc1c(Nc2cccc(C(=O)N(C)C)c2O)c(=O)c1=O)c1ccc(C)o1,-16.5% (inactive)
15,C#Cc1cccc(Nc2ncnc3cc(OCCOC)c(OCCO)cc23)c1,-30.3% (inactive)
16,C#C[C@]1(O)CCC2C3CCc4cc(O)ccc4C3CC[C@@]21C (stereo partly drawn),-81.3% (active)
17,CCCn1c(=O)c2[nH]c(C34CC5CC(CC3C5)C4)nc2n(CCC)c1=O,-9.56% (inactive)
18,c1ccc(Oc2cccnc2)cc1,5.26% (inactive)
19,CC(=O)N(O)[C@@H]1c2cc(C#N)ccc2OC(C)(C)[C@H]1O,-86% (active) and 7.72% (inactive)
20,CC[C@@H](C(=O)C(C)[C@@H](O)[C@H](C)CCc1ccc(C)c(O)c1C(=O)O)C1OC(CC)(C2CC[C@](O)(CC)[C@H](C)O2)C[C@@H]1C (stereo partly drawn),-85.8% (active)
21,CCS(=O)(=O)N(C)C1c2cc(C#N)ccc2OC(C)(C)C1O (stereo not drawn),-6.08% (inactive)
22,FC(F)OC(Cl)C(F)(F)F (stereo not drawn),4.04% (inactive)
23,CC(C)(S)C(=O)N[C@@H](CS)C(=O)O,-3.42% (inactive)
24,CC(O)COC[C@H]1O[C@@H]2O[C@H]3[C@H](O)[C@@H](O)[C@@H](O[C@H]4[C@H](O)[C@@H](O)[C@@H](O[C@H]5[C@H](O)[C@@H](O)[C@@H](O[C@H]6[C@H](O)[C@@H](O)[C@@H](O[C@H]7[C@H](O)[C@@H](O)[C@@H](O[C@H]8[C@H](O)[C@@H](O)[C@@H](O[C@H]1[C@H](O)[C@H]2O)O[C@@H]8COCC(C)O)O[C@@H]7COCC(C)O)O[C@@H]6COCC(C)O)O[C@@H]5COCC(C)O)O[C@@H]4COCC(C)O)O[C@@H]3COCC(C)O (stereo partly drawn),10.2% (inactive)
